Compound activity (PubChem)
Hits are enriched below; roughly 0.98% of the tested compounds scored in any of these assays.
MRP1 act: MRP-1 activation. 140,000 compounds, 0.61% hits. viability increase, % at 10 µM. H69AR cells + doxorubicin, viability rescue, CellTiter-Glo;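 active = viability gain under doxorubicin at or above a set limit, the compound median plus 3 SD, cut at about 4.7% in these data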;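 also: MRP-1 overexpressing cells given doxorubicin 25 µM after compound pretreatment; 18-22 h compound pretreatment then 72 h with doxorubicin before readout; 0% = doxorubicin-only wells and 100% = vehicle-treated cells without doxorubicin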
MRP resist rev: compounds reversing MRP-mediated drug resistance. H69AR cells + 2 uM doxorubicin, CellTiter-Glo, 72 h. differential viability (reversal), % at 10 µM. 85,000 compounds, 0.04% hits. AID 602;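 active = viability drop by adding the cancer drug above about 55%, with treated viability meeting a 40% cutoff, limit read from the data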;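 also: viability without doxorubicin minus viability with 2 µM doxorubicin for each compound; larger differential means the compound sensitizes cells more to doxorubicin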
Calb biofilm kill: kills Candida albicans biofilms. 85,000 compounds, 0.14% hits. C. albicans biofilm + clotrimazole, Alamar Blue. inhibition, % at 6 µM;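 active = inhibition above 20%; inactive = inhibition below 20%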;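 also: preformed 24 hr biofilms exposed to compound for 48 hr; 0% = biofilm without compound and 100% = blank killed by clotrimazole plus chlorhexidine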
sdo1 growth: restores growth of sdo1-depleted yeast; S. cerevisiae sdo1-depleted JHY4D growth rescue, OD600 30 h; active compounds read high; pdr5 snq2 efflux-pump mutant strain; z-score at 10 µM; 140,000 compounds, 0.21% hits; AID 817;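 active = z-score above 3 at both the 24 hr and the 30 hr optical density reads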;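 also: z-score against mean and SD of all compound wells on the same plate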
SDO1 rescue DR: confirmation of growth rescue in SDO1-depleted yeast, bone marrow failure; shares compounds with sdo1 growth; S. cerevisiae JHY4D (SDO1-depleted) growth rescue, OD600, 30 h; active compounds read high; efflux-deficient strain, SNQ2 and PDR5 mutated; OD recovery (test concentration not listed); 440 compounds, 44% hits;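 active = yeast growth recovered at 30 hours, either rising with dose fitted slope above 0.001 or with average optical density gain above 0.07, some results past the limit were not filed as active; inactive = growth falling with dose or no effect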;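 also: gain in OD600 from 0 h to 30 h averaged across all seven doses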
Active calls of the source: *; nt = not tested or not shown; ! = repeats disagree.

SMILES	MRP1 act	MRP resist rev	Calb biofilm kill	sdo1 growth	SDO1 rescue DR
CCN1CCCC1CNC(=O)CCNC(=O)c1cc(OC)c(OC)c(OC)c1 (centres undefined)	-2	-2	4	3.3*	0.083*
CC(=O)c1sc(NC(=O)c2cc3c(C)nn(-c4ccccc4)c3s2)nc1C	0	8	8	4*	0.11*
COc1ccc(C(=O)NC(=S)Nc2ccc3c4c(cccc24)CC3)cc1OC	-1	nt	nt	0.33	nt
Cc1cc(NC(=O)CSc2nc3c(c(-c4cccnc4)c2C#N)CCC3)no1	-1	1	8	0.09	0.069
COc1ccc(NC(=O)CSc2ccccc2)cc1S(=O)(=O)N1CCCCC1	1	nt	nt	0.04	nt
O=c1c(C(c2ccccc2)c2c(O)nc3n(c2=O)CCS3)c(O)nc2n1CCS2	-3	nt	nt	0.22	nt
CN(CC(=O)Nc1ccc(F)cc1)C(=O)COc1ccc(C(=O)c2ccccc2)cc1	4	nt	nt	0.89	nt
CC(C)(C)c1ccc(-c2nnc3sc(-c4ccncc4)nn23)cc1	-2	nt	nt	-0.55	nt
CCOC(=O)c1cc(-c2ccccc2)sc1NC(=O)C(C)Sc1nnnn1C (centres undefined)	4	5	4	-2.8	nt
Cc1ccc(C2=CC(C)(c3ccc(C)cc3)Nc3nc(C(F)(F)F)nn32)cc1 (centres undefined)	6.0*	nt	nt	-0.47	nt
CCCCC(=O)NC(NC(=S)N1CCCCCC1)C(Cl)(Cl)Cl (centres undefined)	0	nt	nt	-0.01	nt
COc1cccc(/C=N/n2cnc3ccccc32)c1OC	-2	-49	4	0.1	nt
CCCc1nnc(SCC(=O)N2CCCC(C)C2)n1CC1CCCO1 (centres undefined)	0	5	6	0.54	nt
Cn1nc(OC(=O)Nc2ccccc2)cc1C(F)(F)F	-2	5	0	3.3*!	0.077*
O=C(NCc1ccccc1)c1ccc(N2C(=O)C3CCCCC3C2=O)cc1 (centres undefined)	0	nt	nt	1.2	nt
CCOc1ccc(-c2nc(C#N)c(NCC(C)C)o2)cc1	6.8*	6	4	-1.5	nt
CCOc1ccc(CCN2C(=O)C3C4C=CC(C4)C3C2=O)cc1OCC (centres undefined)	-3	-8	5	0.85	0.069
NC(=S)NNC(=O)C12CC3CC(CC(C3)C1)C2	-2	nt	nt	0.49	nt
O=C(NCc1cccnc1)C1CCCN(Cc2cnn(-c3ccccc3)c2-n2cccc2)C1 (centres undefined)	-1	-15	-1	1.1	nt
Cc1cc(O)c(-c2cc(C(=O)Nc3ccc(S(=O)(=O)N4CCOCC4)cc3)[nH]n2)cc1C	-2	-21	7	1.6	0.091*
C/C(=N\NC(=O)c1ccn(C)n1)c1cccc(NC(=O)c2ccncc2)c1	-1	nt	nt	0.13	nt
Clc1ccc(OCc2nc(-c3ccccn3)n[nH]2)cc1	-6	-6	6	-1.8	nt
COc1ccc(NC(=O)CCCN2C(=O)/C(=C\c3ccco3)SC2=S)cc1	-5	nt	nt	-0.99	nt
Cn1nnnc1SCC(=O)NC1CCCCC1	0	3	3	2	0.047
O=S(=O)([O-])CCC[n+]1c(SCCCS(=O)(=O)O)sc2ccc(Cl)cc21	0	nt	nt	-0.08	nt
SMILES	MRP1 act	MRP resist rev	Calb biofilm kill	sdo1 growth	SDO1 rescue DR
Cc1cc2cc3c(cc2nc1SCC(=O)OC(C)C)OCCO3	-4	nt	nt	3.1*	0.042
COc1ccc(CNC(=O)c2cc(-c3ccc(OC)c(OC)c3)on2)cc1	1	-1	8	8.7*	0.047
Cc1cc(C)nc(SCC(=O)NC2=NN=C(c3ccc(Br)cc3)CS2)n1	-6	nt	nt	1.1	0.083*
O=C(CCc1nc2ccccc2s1)OCc1ccccc1F	-2	nt	nt	-0.02	nt
COc1cccc(/C=C2\SC(=O)N(CCC(=O)NNC(=O)c3ccccc3Cl)C2=O)c1	0	nt	nt	-1.2	nt
Nc1nc(-c2ccccc2)nc2sc3c(c12)CCCC3	-3	nt	nt	-1.2	nt
Cc1ccccc1N1CCN(C(=O)CN2C(=O)c3ccccc3C2=O)CC1	1	11	4	7.4*	0.075*
CCOC(=O)c1sc2nc3c(SCC(=O)O)cc(C(=O)c4cc(F)ccc4O)cn3c(=O)c2c1C	1	nt	nt	3.1*	0.069
O=C(O)c1cccc(N2C(=O)C3CC=CCC3C2=O)c1 (centres undefined)	3	-1	-5	0.04	nt
COCCOC(=O)C1=C(C)N=C2SCCC(=O)N2C1c1ccc(C(=O)OC)cc1 (centres undefined)	-2	9	6	-0.81	nt
O=S(=O)(c1ccc2c(c1)OCCO2)N1CCC(c2nc3ccc(Cl)cc3[nH]2)CC1	-2	-32	-1	9.1*	0.07
COc1cc(NC(=O)C2=C(N3CCOCC3)/C(=C\c3ccc(Cl)cc3Cl)CC2)cc(OC)c1OC	-2	nt	nt	0.09	nt
Cc1c(C(=O)NC2CCCc3ccccc32)oc2ccc(S(=O)(=O)N3CCCCC3)cc12 (centres undefined)	-4	nt	nt	9.3*	0.092*
Cc1nn(-c2ccccc2)c(C)c1NC(=O)Cc1cccs1	-2	-6	8	0.7	nt
